Screening results (PubChem)
IL-1B inflam inh – inflammasome signaling inhibition, IL-1 beta readout; THP-1 LPS/ATP IL-1B secretion, AlphaLISA, 16 h; stronger effect = lower value; activity change, % at 57.5 µM; 360,000 tested, 4.7% active; AID 743279; in the data active = activity change below about -50%; inconclusive = mostly about -30% to -49%
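THP-1 cells pretreated 1 hr with compounds (up to 57.5 uM final), then stimulated with LPS (250 ng/mL final) plus ATP (1.25 mM final); secreted IL-1B measured by AlphaLISA after 16 hr, decreased signal indicating inhibition.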
MCF10A rerep – inducers of DNA re-replication in MCF 10A breast cells; Potency, µM (highest dose often 46.1 µM), hits mostly activators; 350,000 tested, 2.9% active; MCF 10A DNA re-replication, Hoechst nuclear intensity, 48 h; also: nearly all actives have a fitted effect of over 50% in size
KB-V1 MDR tox – kills drug-selected multidrug resistant KB-V1 cells; KB-V1 MDR cells viability, CellTiter-Glo, 72 h; Potency, µM (titrated, usually from 46.1 µM), hits mostly cytotoxic; 400,000 tested, 3.4% active; AID 1347076; also: nearly all actives have a fitted effect of over 60% in size
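KB-V1 MDR subline cells in DMEM (phenol-red free, 10% FBS) exposed to compounds in qHTS concentration series for 72 h at 37 degrees C. Viability read by CellTiter-Glo luminescence; concentration-effect curves fitted after normalization and correction.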
SW480 rereplic – induces DNA re-replication in SW480 colon adenocarcinoma cells; SW480 DNA re-replication, Hoechst DNA content imaging, 48 h; 340,000 tested, 1.8% active; Potency, µM (series often up to 46.1 µM), actives largely listed as activators; AID 624297; also: nearly all actives have a fitted effect of over 55% in size
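Compounds, transferred as 23 nL by pin tool, were incubated with cells for 48 hr; DNA content per nucleus was then quantified by Hoechst staining and fluorescence plate imaging.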
KB-3-1 cytotox – kills parental KB-3-1 adenocarcinoma cells | KB-3-1 viability, CellTiter-Glo ATP luminescence, 72 h | Potency, µM (top dose mostly 46.1 µM), most hits filed as cytotoxic | 400,000 tested, 1.4% active; also: nearly all actives have a fitted effect of over 60% in size
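Cells are dispensed, compounds pinned in, plates held at 37 °C for 72 h, then CellTiter-Glo is added and luminescence read after 10 minutes. Cell line: parental KB-3-1 in phenol-red-free DMEM, 10% FBS.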
Large screens that a line does not name were inactive; ! = not confirmed by another sample. Only some compounds are listed: those with a hit (about 9.9% of all), similar ones and a draw of the others. Unless noted, calls follow the shape of the dose curve; as a rule, active = well fitted curve in the direction sought with a large enough effect; inconclusive = small, poorly fitted or top-dose-only effect, or another doubt; inactive = no such curve, though single readings can be large; an effect the other way counts as inactive or inconclusive.

Cc1ccc2sc(NC(=O)CSc3nc(C)cc(C)c3C#N)nc2c1	SW480 rereplic 2.82µM
c1ccc(-c2nc3c4ccccc4ccn3c2CN2CCCCC2)cc1	IL-1B inflam inh -71, MCF10A rerep inconclusive
CC(=O)Oc1ccccc1Cn1c(C)c(C(=O)N(C)Cc2ccc(F)cc2)sc1=O	KB-V1 MDR tox 18µM, KB-3-1 cytotox inconclusive (no result: MCF10A rerep, SW480 rereplic)
COc1ccc2c(c1)c[n+](C)c1c3cc(OC)c(OC)cc3ccc21	IL-1B inflam inh inconclusive, KB-3-1 cytotox 2.91µM (no result: MCF10A rerep, SW480 rereplic)
COc1cc(C2CC(=O)C3=C(C2)Nc2ncnn2C3c2cccs2)cc(OC)c1OC (stereo not drawn)	none
O=C(CCc1ccccc1)Nc1cc(C(=O)O)cc(C(=O)O)c1	none
CCc1ccc(NC(=O)C2(c3ccccc3)CC2(Cl)Cl)cc1 (stereo not drawn)	MCF10A rerep 23.1µM, SW480 rereplic inconclusive
Nc1nc(N)c(-c2cccc(C(F)(F)F)c2)c(Cc2cccc(C(F)(F)F)c2)n1	IL-1B inflam inh -80.6, MCF10A rerep inconclusive, KB-V1 MDR tox inconclusive, SW480 rereplic inconclusive, KB-3-1 cytotox 7.31µM
COc1ccc(/C=c2/sc3n(c2=O)C(c2ccccc2OC)C2=C(N=3)c3ccccc3CC2)cc1O (stereo not drawn)	MCF10A rerep 18.4µM, KB-V1 MDR tox inconclusive, SW480 rereplic 5.17µM, KB-3-1 cytotox inconclusive
O=C(Nc1nonc1NC(=O)c1cccs1)c1cccs1	KB-V1 MDR tox 10.3µM, KB-3-1 cytotox inconclusive
O=C(NCc1nnc(SCc2ccc(F)cc2)n1-c1ccc(F)cc1)C12CC3CC(CC(C3)C1)C2	IL-1B inflam inh inconclusive, KB-V1 MDR tox inconclusive, KB-3-1 cytotox 23µM
CC(C)Cn1c(N)c(C(=O)COC(=O)CCNS(=O)(=O)c2ccccc2)c(=O)n(C)c1=O	none
CC(C)C[C@H]1CN([C@@H](Cc2ccccc2)CN2CCC[C@H]2CN2C(=O)C(=O)NC[C@@H]2Cc2ccc(O)cc2)C(=O)C(=O)N1CC1CCCCC1	IL-1B inflam inh -94, KB-3-1 cytotox inconclusive (no result: MCF10A rerep, SW480 rereplic)
c1coc(-c2nn3c(Cn4nnc5ccccc54)nnc3s2)c1	MCF10A rerep inconclusive, KB-V1 MDR tox 13µM
N#Cc1c(-n2cccc2/C=N/O)sc2c1CCCC2	KB-V1 MDR tox 23µM
O=[N+]([O-])c1cnc(Sc2ccncn2)s1	IL-1B inflam inh -71, KB-V1 MDR tox inconclusive, SW480 rereplic inconclusive, KB-3-1 cytotox 18µM
CCc1cc(C(=O)OC)c(NC(=O)c2ccoc2C)s1	none
Cc1nc(Nc2ccc(S(=O)(=O)N3CCCCC3C)cc2)c2nnn(Cc3ccccc3)c2n1 (stereo not drawn)	KB-V1 MDR tox 2.3µM, KB-3-1 cytotox 16µM
CCOC(=O)Nc1ccc(C(=O)/C=C/c2ccccc2)cc1	IL-1B inflam inh -88, MCF10A rerep inconclusive, SW480 rereplic inconclusive
COc1ccc(CNc2nc3ccc(C)cc3s2)c(OC)c1OC	none
CC1=C/C(=C(/c2cc(C)c(O)c(Br)c2)c2ccccc2S(=O)(=O)O)C=C(Br)C1=O	IL-1B inflam inh -71, KB-V1 MDR tox inconclusive, KB-3-1 cytotox inconclusive
CCOCCCNC(=O)c1ccc(C2SCC(=O)N2Cc2ccccc2)cc1 (stereo not drawn)	KB-V1 MDR tox 5.8µM
Cc1ccc(S(=O)(=O)Cn2nnnc2C(CC(C)C)N2CCN(C(=O)c3ccco3)CC2)cc1 (stereo not drawn)	none
N#Cc1c(Nc2ccccc2C(F)(F)F)s[nH]c1=O	MCF10A rerep 18µM, SW480 rereplic inconclusive (no result: IL-1B inflam inh)
Cc1nc2c3ccccc3nc(NNC(=O)CCC(=O)NCCN3CCN(c4ccccc4)CC3)n2n1	none
Cc1[nH]c2ccc(C(=O)OC(C)C(=O)N(C)C3CCCCC3)cc2c1C (stereo not drawn)	IL-1B inflam inh -81, KB-3-1 cytotox inconclusive
Cc1ccc(C(=O)/C=C/c2cn(CC(O)CN3CCCCCC3)c3ccccc23)cc1 (stereo not drawn)	none (no result: IL-1B inflam inh, MCF10A rerep, SW480 rereplic)
CCOC(=O)C1CCN(C(=O)Cn2nc(C)n3c(cc4cc(F)ccc43)c2=O)CC1	none
O=C(N/N=C/C=C/c1ccccc1)c1cc2c(ccc3ccccc32)o1	MCF10A rerep inconclusive, KB-V1 MDR tox inconclusive, SW480 rereplic 12µM, KB-3-1 cytotox inconclusive
Cc1scc(C(=O)N2CCN(S(C)(=O)=O)CC2)c1-c1ccccc1	KB-V1 MDR tox 23µM
c1ccc2cc(C3OCC4(CCCC4)CO3)ccc2c1	none (no result: MCF10A rerep, SW480 rereplic)
Cc1cc(Cl)ccc1NC(=O)/C=N/O	none
CCNc1nc(-c2sc(NC(=O)C(C)(C)C)nc2C)c(-n2cc(-c3ccccc3)nn2)s1	IL-1B inflam inh -77, KB-V1 MDR tox 18µM, KB-3-1 cytotox inconclusive (no result: MCF10A rerep, SW480 rereplic)
CCN(CC)S(=O)(=O)c1ccc(N2CCCC2)c(NC(=O)Cc2c(F)cccc2Cl)c1	SW480 rereplic inconclusive
COCCn1c(C)cc(/C=C(\C#N)C(=O)OCC(=O)Nc2ccc(S(N)(=O)=O)cc2)c1C	MCF10A rerep 16µM
O=C(O)c1ccc(/C=N\Nc2ccc(S(=O)(=O)N3CCOCC3)cc2[N+](=O)[O-])cc1	none
CC(C)CCOP(=O)(c1ccc(N(C)C)cc1)C(O)c1ccccc1F (stereo not drawn)	KB-V1 MDR tox 15µM
CC(=O)Nc1ccc(/C=C2\Sc3ccccc3C2=O)cc1	none
Cc1cc(C)nc(Nc2nc3ccccc3s2)n1	none
CC1(C(=O)Nc2cccc(C#N)c2)CCN1C(=O)c1ccccc1CCc1ccccc1 (stereo not drawn)	none (no result: MCF10A rerep, SW480 rereplic)
FC(F)(F)c1nnc2c(Sc3ccc(Cl)cc3)nc3ccccc3n12	IL-1B inflam inh -52, KB-V1 MDR tox inconclusive, SW480 rereplic inconclusive, KB-3-1 cytotox 3.7µM
C(=N\Nc1ccc2nncn2n1)/c1ccco1	none
CCCNC(=O)c1ccc2c(=O)c(O)c(-c3ccc(C)cc3)[nH]c2c1	MCF10A rerep inconclusive, SW480 rereplic inconclusive, KB-3-1 cytotox inconclusive
O=C(CN(CC1CCCO1)C(=O)CNS(=O)(=O)c1ccc(Cl)cc1)NCc1ccc(F)cc1 (stereo not drawn)	none
CC(=O)NC(C)(c1ccccc1)c1nc(-c2cc(F)cc(F)c2)cs1 (stereo not drawn)	none (no result: MCF10A rerep, SW480 rereplic)
COc1ccc(C)cc1S(=O)(=O)n1c([N+](=O)[O-])cnc1C	none
Cc1ccc(NS(=O)(=O)c2cc(NC(=O)c3ccc4c(c3)NC(=O)CS4)ccc2C)c(C)c1	IL-1B inflam inh -115, MCF10A rerep inconclusive, KB-3-1 cytotox inconclusive
COc1cccc(/C=N/n2c(N)c(S(=O)(=O)c3cccs3)c3nc4ccccc4nc32)c1OC	MCF10A rerep 3.7µM, KB-V1 MDR tox inconclusive, SW480 rereplic 12µM, KB-3-1 cytotox inconclusive
COc1ccc(N2CCOCC2)c(NC(=O)c2cc3ccccc3o2)c1	MCF10A rerep inconclusive, KB-V1 MDR tox 12µM, SW480 rereplic inconclusive
COc1ccc(C(C)=O)cc1COC(=O)C1CCN(C(=O)c2ccc(Cl)cc2)CC1	none
